We go through five sequences from PMC11006913.

Changes are numbered by the printed parent chain.

Assay in all cases: PBM; 200 nM protein, PBS
Conditions in all cases: dsDNA, one strand shown

Experiment [1] addresses T1, SIX6 (Homo sapiens, UniProt O95475 114-200, L167I).
T1 sequence: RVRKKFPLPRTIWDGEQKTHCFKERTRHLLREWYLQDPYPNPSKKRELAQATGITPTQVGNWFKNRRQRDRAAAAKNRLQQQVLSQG

Experiment [2] concerns the target T2, SIX6 (Homo sapiens, UniProt O95475 114-200, L143V).
T2 sequence: T1 sequence with L30V, I54L

For experiment [3], the target named is T3, SIX6 (Homo sapiens, UniProt O95475 114-200, H141N).
T3 sequence: T1 sequence with H28N, I54L

Experiment [4] concerns the target T4, SIX6 (Homo sapiens, UniProt O95475 114-200, T165P).
T4 sequence: T1 sequence with T52P, I54L

Experiment [5] has as its target T5, SIX6 (Homo sapiens, UniProt O95475 114-200, L167M).
T5 sequence: T1 sequence with I54M

Experiment [6] addresses T6, SIX6 (Homo sapiens, UniProt O95475 114-200, L143M).
T6 sequence: T1 sequence with L30M, I54L

The target in experiment [7] is T7, SIX6 (Homo sapiens, UniProt O95475 114-200, L143I).
T7 sequence: T1 sequence with L30I, I54L

The target of experiment [8] is T8, SIX6 (Homo sapiens, UniProt O95475 114-200, T165G).
T8 sequence: T1 sequence with T52G, I54L

Experiment [9] addresses T9, SIX6 (Homo sapiens, UniProt O95475 114-200, T139Q).
T9 sequence: T1 sequence with T26Q, I54L

In experiment [10] the target is T10, SIX6 (Homo sapiens, UniProt O95475 114-200, T165A).
T10 sequence: T1 sequence with T52A, I54L

Experiment [11] concerns the target T11, SIX6 (Homo sapiens, UniProt O95475 114-200, L167V).
T11 sequence: T1 sequence with I54V

Experiment [12] deals with T12, SIX6 (Homo sapiens, UniProt O95475 114-200).
T12 sequence: T1 sequence with I54L

Experiment [13] deals with T13, SIX6 (Homo sapiens, UniProt O95475 114-200, T165I).
T13 sequence: T1 sequence with T52I, I54L

Experiment [14] concerns the target NKX3-2 (Homo sapiens, UniProt P78367 192-278, P234S).
The target in experiment [15] is NKX3-2 (Homo sapiens, UniProt P78367 192-278).
Chain of NKX3-2 (Homo sapiens, UniProt P78367 192-278) (P78367 192-278): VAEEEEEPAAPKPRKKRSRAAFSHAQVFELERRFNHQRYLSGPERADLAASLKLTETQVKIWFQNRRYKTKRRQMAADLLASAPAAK

Chain of NKX3-2 (Homo sapiens, UniProt P78367 192-278, P234S) (P78367 192-278 P234S): as the sequence (P78367 192-278) above, with P43S counted along it

As to ATATCATG, the binding signal in the experiment with SIX6 [1] is 11.1 upbm affinity estimate (log intensity, higher = more binding, comparable within an allelic series); with SIX6 [2], 10.4 upbm affinity estimate (log intensity, higher = more binding, comparable within an allelic series); with SIX6 [3], 11.1 upbm affinity estimate (log intensity, higher = more binding, comparable within an allelic series); in the experiment with SIX6 [4], 9.92 upbm affinity estimate (log intensity, higher = more binding, comparable within an allelic series); with SIX6 [5], 10.8 upbm affinity estimate (log intensity, higher = more binding, comparable within an allelic series); in the experiment with SIX6 [6] it was 10.9 upbm affinity estimate (log intensity, higher = more binding, comparable within an allelic series). Also, the binding signal with SIX6 [7] is 10.4 upbm affinity estimate (log intensity, higher = more binding, comparable within an allelic series); with SIX6 [8] it was 11.1 upbm affinity estimate (log intensity, higher = more binding, comparable within an allelic series); in the experiment with SIX6 [9], 11.2 upbm affinity estimate (log intensity, higher = more binding, comparable within an allelic series); with SIX6 [10] it was 11 upbm affinity estimate (log intensity, higher = more binding, comparable within an allelic series); with SIX6 [11], 11 upbm affinity estimate (log intensity, higher = more binding, comparable within an allelic series); in the experiment with SIX6 [12], 11 upbm affinity estimate (log intensity, higher = more binding, comparable within an allelic series). Also, the binding signal with SIX6 [13] was 11 upbm affinity estimate (log intensity, higher = more binding, comparable within an allelic series).
Turning to CCATATCA, the binding signal in the experiment with SIX6 [1] was 11.1 upbm affinity estimate (log intensity, higher = more binding, comparable within an allelic series); in the experiment with SIX6 [2], 10.1 upbm affinity estimate (log intensity, higher = more binding, comparable within an allelic series); with SIX6 [3], 11.1 upbm affinity estimate (log intensity, higher = more binding, comparable within an allelic series); in the experiment with SIX6 [4] it was 9.48 upbm affinity estimate (log intensity, higher = more binding, comparable within an allelic series); in the experiment with SIX6 [5], 10.4 upbm affinity estimate (log intensity, higher = more binding, comparable within an allelic series); with SIX6 [6], 10.8 upbm affinity estimate (log intensity, higher = more binding, comparable within an allelic series). For the same sequence, the binding signal in the experiment with SIX6 [7] is 10.2 upbm affinity estimate (log intensity, higher = more binding, comparable within an allelic series); with SIX6 [8] it was 11.1 upbm affinity estimate (log intensity, higher = more binding, comparable within an allelic series); with SIX6 [9] it was 11 upbm affinity estimate (log intensity, higher = more binding, comparable within an allelic series); with SIX6 [10], 11 upbm affinity estimate (log intensity, higher = more binding, comparable within an allelic series); with SIX6 [11], 10.8 upbm affinity estimate (log intensity, higher = more binding, comparable within an allelic series); with SIX6 [12] it was 10.9 upbm affinity estimate (log intensity, higher = more binding, comparable within an allelic series). Moreover, the binding signal in the experiment with SIX6 [13] was 10.8 upbm affinity estimate (log intensity, higher = more binding, comparable within an allelic series).
With ACTGCCGG, the binding signal is 9.01 upbm affinity estimate (log intensity, higher = more binding, comparable within an allelic series) with SIX6 [1]; 9.11 upbm affinity estimate (log intensity, higher = more binding, comparable within an allelic series) with SIX6 [2]; 9.15 upbm affinity estimate (log intensity, higher = more binding, comparable within an allelic series) with SIX6 [3]; 9.02 upbm affinity estimate (log intensity, higher = more binding, comparable within an allelic series) with SIX6 [4]; 9.04 upbm affinity estimate (log intensity, higher = more binding, comparable within an allelic series) with SIX6 [5]; 9.15 upbm affinity estimate (log intensity, higher = more binding, comparable within an allelic series) in the experiment with SIX6 [6]. For the same sequence, the binding signal in the experiment with SIX6 [7] is 9.19 upbm affinity estimate (log intensity, higher = more binding, comparable within an allelic series); with SIX6 [8], 9.17 upbm affinity estimate (log intensity, higher = more binding, comparable within an allelic series); with SIX6 [9], 9.29 upbm affinity estimate (log intensity, higher = more binding, comparable within an allelic series); with SIX6 [10], 9.08 upbm affinity estimate (log intensity, higher = more binding, comparable within an allelic series); with SIX6 [11], 9.11 upbm affinity estimate (log intensity, higher = more binding, comparable within an allelic series); with SIX6 [12], 9.23 upbm affinity estimate (log intensity, higher = more binding, comparable within an allelic series). Moreover, the binding signal with SIX6 [13] was 9.16 upbm affinity estimate (log intensity, higher = more binding, comparable within an allelic series).
For the sequence GATCCGGA, the binding signal with SIX6 [1] was 10.4 upbm affinity estimate (log intensity, higher = more binding, comparable within an allelic series); with SIX6 [2], 9.71 upbm affinity estimate (log intensity, higher = more binding, comparable within an allelic series); with SIX6 [3], 10.2 upbm affinity estimate (log intensity, higher = more binding, comparable within an allelic series); with SIX6 [4], 9.25 upbm affinity estimate (log intensity, higher = more binding, comparable within an allelic series); in the experiment with SIX6 [7] it was 9.87 upbm affinity estimate (log intensity, higher = more binding, comparable within an allelic series); with SIX6 [8] it was 10.4 upbm affinity estimate (log intensity, higher = more binding, comparable within an allelic series). The binding signal in the experiment with SIX6 [9] is 10.7 upbm affinity estimate (log intensity, higher = more binding, comparable within an allelic series); in the experiment with SIX6 [10], 10.3 upbm affinity estimate (log intensity, higher = more binding, comparable within an allelic series); with SIX6 [11], 10.3 upbm affinity estimate (log intensity, higher = more binding, comparable within an allelic series); in the experiment with SIX6 [12] it was 10.4 upbm affinity estimate (log intensity, higher = more binding, comparable within an allelic series); in the experiment with SIX6 [13], 10.2 upbm affinity estimate (log intensity, higher = more binding, comparable within an allelic series).
For the sequence CGCAGAGC, the binding signal was 8.98 upbm affinity estimate (log intensity, higher = more binding, comparable within an allelic series) with SIX6 [1]; 8.91 upbm affinity estimate (log intensity, higher = more binding, comparable within an allelic series) in the experiment with SIX6 [2]; 8.85 upbm affinity estimate (log intensity, higher = more binding, comparable within an allelic series) with SIX6 [3]; 9 upbm affinity estimate (log intensity, higher = more binding, comparable within an allelic series) in the experiment with SIX6 [4]; 8.82 upbm affinity estimate (log intensity, higher = more binding, comparable within an allelic series) with SIX6 [5]; 8.9 upbm affinity estimate (log intensity, higher = more binding, comparable within an allelic series) with SIX6 [6]. Besides, the binding signal with SIX6 [7] is 8.9 upbm affinity estimate (log intensity, higher = more binding, comparable within an allelic series); with SIX6 [8], 8.85 upbm affinity estimate (log intensity, higher = more binding, comparable within an allelic series); with SIX6 [9] it was 8.88 upbm affinity estimate (log intensity, higher = more binding, comparable within an allelic series); in the experiment with SIX6 [10], 8.97 upbm affinity estimate (log intensity, higher = more binding, comparable within an allelic series); with SIX6 [11] it was 9.02 upbm affinity estimate (log intensity, higher = more binding, comparable within an allelic series); in the experiment with SIX6 [12], 8.83 upbm affinity estimate (log intensity, higher = more binding, comparable within an allelic series). For the same sequence, the binding signal was 8.83 upbm affinity estimate (log intensity, higher = more binding, comparable within an allelic series) with SIX6 [13]; 10.6 upbm affinity estimate (log intensity, higher = more binding, comparable within an allelic series) with NKX3-2 [14]; 10.6 upbm affinity estimate (log intensity, higher = more binding, comparable within an allelic series) in the experiment with NKX3-2 [15].
